# The whole screen tested about 340,000 compounds, of which about 8,500 (2.5%) were called active. The sample as a whole holds a higher share of actives than the screen did. Values without a mark were called inactive.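 How the source made its calls: active means melting temperature shift of at least 10% of the positive control shift, at one fixed dose; inactive means the rest.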
# Test system: Glutamate receptor ionotropic, NMDA 3A (GRIN3A) ligand-binding domain
# Assay: NR3A LBD thermal stabilization by compounds – biophysical, differential scanning fluorimetry, uHTS, primary screen (AID 1259313)
# Conditions: at 25 µM, hits give high values, 0% = protein alone, 100% = glycine-bound protein
row,Structure (SMILES),Tm shift relative to glycine control
1,COCC(C)n1c(SCC(=O)NC2CCCCC2C)nc2ccccc2c1=O (stereo not given),-0.26%
2,O=C(NN=Cc1ccccc1O)C(=O)NN=Cc1ccccc1O,-0.25%
3,COC(C(=O)Nc1ccc(C(C)=O)cc1)c1ccccc1 (stereo not given),-4.28%
4,Cn1c(=O)c2c(nc(NCCc3ccccc3)n2Cc2ccccc2)n(C)c1=O,-12.7%
5,CCc1ccc(NC(=O)C(=O)NNC(=O)c2cccs2)cc1,-14.4%
6,CSc1cccc(NC(=S)N(C(C)C)C(C)c2ccccn2)c1 (stereo not given),13.8% (active)
7,COc1cc(C(=O)NCCOC(=O)c2cccc(N(C)C)c2)cc(OC)c1OC,0.47%
8,O=C(CN1CCc2ccccc2C1)Nc1cccc(S(=O)(=O)N2CCOCC2)c1,0.42%
9,Cc1ccc(NC(=O)Cn2nnc(C(=O)NCc3ccco3)c2N)c(C)c1,1.53%
10,O=C(NCCc1c[nH]c2ccccc12)C1CCN(Cc2ccc(Br)cc2)CC1,-4.03%
11,CCOC(=O)N1CCN(Cc2nnc(-c3ccccc3Cl)o2)CC1,0.35%
12,O=C(NC(=S)Nc1cccc2c(O)cccc12)c1cccc(Br)c1,23.1% (active)
13,CCn1c(SCC(=O)NC2CC2)nnc1-c1ccccc1OC,-19.3%
14,NNC(=O)CNC(c1ccccc1)c1cc(Cl)ccc1NC(=O)c1ccccc1 (stereo not given),2.13%
15,COc1cccc(CNC(=O)CCC2CCCN(Cc3ccc(OC(F)F)cc3)C2)c1 (stereo not given),1.06%
16,COC(=O)CNS(=O)(=O)c1ccc(Cc2ccc(S(=O)(=O)NCC(=O)OC)cc2)cc1,1.25%
17,COc1ccc(C(=O)Oc2cc(/C=N/NS(=O)(=O)c3ccc(C)cc3)ccc2OC)cc1,14.3% (active)
18,Cc1cccc(N2C(=O)c3ccc(C(=O)Nc4cccc(C(=O)O)c4)cc3C2=O)c1,11.6% (active)
19,C[C@@H]1C(c2ccc(F)cc2)=NN(c2ccc(Br)cc2)[C@H]1C(=O)N1CCOC1=O,7.36%
20,Cc1ccc(Nc2nc(-c3ccc(O)cc3O)cs2)nc1,27.4% (active)
21,COc1ccccc1N1CCN(c2ncnc3sc(C)c(-c4ccccc4)c23)CC1,1.26%
22,FC(F)(F)c1nnc2ccc(N3CCN(c4ccccc4)CC3)nn12,-3.49%
23,Cc1c(NC(=S)NC(=O)CCc2ccccc2)c(=O)n(-c2ccccc2)n1C,-3.07%

row,Structure (SMILES),Tm shift relative to glycine control
1,O=C(NCCCn1ccnc1)c1cc(-c2ccccc2)on1,1.42%
2,C#CCOCCOCCOCCNc1nc(N2CCN(C(=O)CCCCCCCCCCNC(=O)Cn3cc(CCCCCN)nn3)CC2)nc(N2CCN(C(=O)CCCCCCCCCCNC(=O)[C@H](CO)n3cc(CCCSC)nn3)CC2)n1,14.2% (active)
3,O=C(COC(=O)c1ccc(F)cc1)NCC1COc2ccccc2O1 (stereo not given),0.36%
4,C#CCOCCOCCOCCNc1nc(N2CCN(C(=O)[C@H](CCCCN)n3cc(CCC(=O)O)nn3)CC2)nc(N2CCN(C(=O)[C@H](CCCCN)n3cc(CC(C)O)nn3)CC2)n1 (stereo not given in full),1.78%
5,Cc1cc(C)c(C#N)c(SCS(=O)c2ccc(C(C)(C)C)cc2)n1 (stereo not given),1.37%
6,Cn1cccc1C(=O)OCC(=O)NCCc1ccccc1,-0.25%
7,Cc1ccc(NC(=O)CSCC(=O)Nc2sccc2C#N)cc1,-2.55%
8,O=C(c1cc2ccccc2o1)N1CCN(Cc2ccccc2)CC1,0.09%
9,CCCCOP(=O)(c1ccc(N(C)C)cc1)C(O)c1cc(OC)ccc1OC (stereo not given),-0.74%
10,CC(C)CCNC(=O)CN(C(=O)Cn1nnc(-c2ccc(F)cc2)n1)C1CCCC1,-0.75%
11,O=C(Nc1cccc(Cl)c1)c1cc([N+](=O)[O-])ccc1N1CCN(CCO)CC1,3.77%
12,O=C(O)c1cccnc1Sc1ncnc2sc3c(c12)CCC3,-2.96%
13,COC(=O)c1ccc(Nc2ncnc3sccc23)cc1,13% (active)
14,COc1ccc(/C=C/C(=O)OCC(=O)N2CCN(S(=O)(=O)c3ccc(C)cc3C)CC2)cc1OC,2.82%
15,Cc1noc(C)c1-c1ccc2ncnc(NC(C)c3ccco3)c2c1 (stereo not given),-0.81%
16,CCOc1ccc2nc(Nc3nc4ccc(NC(C)=O)cc4s3)sc2c1,25.2% (active)
17,FC(F)(F)c1cccc(-c2cc3ccccc3nc2N2CCCC2)c1,-0.24%
18,CCOc1ccccc1N1CCN(C(=O)COc2ccc3c(C)cc(=O)oc3c2)CC1,-4.48%
19,S=C(NCC1COc2ccccc2O1)Nc1ccc(Br)cc1 (stereo not given),14.7% (active)
20,COc1ccc(/C=N/Nc2cc(N3CCOCC3)nc(C)n2)c(OC)c1,-3.16%
21,Cc1ccc(-c2cc(C(=O)N/N=C/C=C/c3ccccc3)n[nH]2)o1,19.9% (active)
22,O=C(CCNS(=O)(=O)c1ccc(Br)s1)NCc1ccccc1Cl,-2.24%
23,O=C(O)C(CCc1ccccn1)c1ccccc1 (stereo not given),0.46%

row,Structure (SMILES),Tm shift relative to glycine control
1,O=C(COC(=O)CCc1c[nH]c(=O)[nH]1)Nc1ccccc1Cl,1.15%
2,Cn1nnnc1SCC(=O)N1CCN(C(c2ccccc2)c2ccccc2)CC1,11% (active)
3,COc1ccc2c(c1)C(=O)CC(c1ccccc1)O2 (stereo not given),-1.87%
4,O=C(Nc1ccnc(-c2ccncc2)n1)c1cccs1,-0.64%
5,COc1ccc(NC(=O)c2oc3ccc(S(=O)(=O)N4CCOCC4)cc3c2C)cc1,14.9% (active)
6,CC1CCN(c2ccc(-c3ccc(NC(=O)c4ccco4)cc3)nn2)CC1,5.6%
7,CC(C)=CCN1CCN(Cc2ccc(Oc3ncccn3)cc2)CC1CCO (stereo not given),0.09%
8,CC(C)Oc1ccc(/C=N/NC(=O)c2nnn(-c3nonc3N)c2CN(C)C2CCCCC2)cc1,2.01%
9,Cc1cc(C(=O)COc2ccc(Br)cc2F)c(C)n1C1CC1,1.06%
10,Oc1ccc(-c2nncn2-c2ccccc2)cc1,-3.14%
11,COc1ccc(-c2noc(C(C)NS(=O)(=O)c3ccc(NC(C)=O)cc3)n2)cc1 (stereo not given),-8.89%
12,CC(=O)N(Cc1cccs1)C1CCOC(C)(C)C1 (stereo not given),-1.65%
13,O=C(Cc1c[nH]c2ccccc12)N/N=C/c1cccc(F)c1,-4.78%
14,COc1cccc(NS(=O)(=O)c2ccc(-c3coc(C)n3)cc2)c1,-0.18%
15,NC(=O)C1CCN(CC(O)CSc2ccc(F)cc2)CC1 (stereo not given),-0.69%
16,Cc1cccc(C(=O)Nc2ccc(CC(=O)O)cc2)c1,-4.02%
17,O=C1C2N=NN(CC(=O)N3N=C(c4cccc5ccccc45)CC3c3ccccc3)C2C(=O)N1c1ccccc1 (stereo not given),-0.6%
18,Cc1ccc(NS(=O)(=O)c2ccc(N/N=C/c3ccccc3OCC(=O)O)c([N+](=O)[O-])c2)c(C)c1,3.61%
19,Cc1ccc(NN=C2C(=O)OC(C)(C)OC2=O)c(C)c1,-1.21%
20,COCCN(CCOC)S(=O)(=O)c1ccc(/C(O)=C(\C#N)c2nc3ccccc3[nH]2)cc1,0.08%
21,CCOc1ccc(NC(=O)CCNC(=O)c2ccc(Br)cc2)cc1,-4.23%
22,COCCNC(=O)Cn1cc2c(n1)CCCCC2,-0.96%
23,O=C(COC(=O)/C=C/c1cccc(Cl)c1)NCCc1ccccc1,0.53%

row,Structure (SMILES),Tm shift relative to glycine control
1,COc1ccc(C)cc1S(=O)(=O)Nc1cccc(Cl)c1Cl,-5.61%
2,Cc1cccc(C(=O)Nc2ccc(C(=O)N/N=C/c3cccc(C)n3)cc2)c1,-13.7%
3,Nc1cccc(-c2cc(-c3ccccc3)nc(-c3cccc(N)c3)n2)c1,42.8% (active)
4,C/C(=N/NC(=O)C1COc2ccccc2O1)c1ccco1 (stereo not given),0.45%
5,CC(=NNC(=O)c1ccc2nc[nH]c2c1)c1ccc(Br)cc1,-13%
6,Cc1ccc(C(=O)Cn2cc([N+](=O)[O-])nc2C)cc1,2.36%
7,O=[N+]([O-])c1ccc(C=NN=Cc2ccc([N+](=O)[O-])cc2)cc1,12.6% (active)
8,C=C(C)COc1ccc(-c2n[nH]c(C)c2-c2ccccc2)c(O)c1,10.9% (active)
9,CN(NC(=O)C1CC(=O)N(c2ccccc2)C1)C1=NS(=O)(=O)c2ccccc21 (stereo not given),-0.38%
10,C/C(=N\NS(=O)(=O)c1ccccc1)c1c(O)cc(C)oc1=O,5.22%
11,O=C(Nc1ccccc1)c1ccccc1NC(=O)C(F)(F)F,-1.92%
12,CCOC(=O)C1CCN(Cc2nnc(-c3cccc(Br)c3)o2)CC1,222% (active)
13,CCc1cccc(CC)c1NC(=S)NCc1ccc2[nH]c(C)cc2c1,-6.16%
14,O=[N+]([O-])c1ccccc1S(=O)(=O)Nc1cccc2cccnc12,-0.26%
15,Cn1c(Nc2cccc(Cl)c2)nc2ccccc21,8.46%
16,O=C(COC(=O)c1cccc(Br)c1)Nc1cccc2c1C(=O)c1ccccc1C2=O,14.9% (active)
17,O=C(O)c1cc(S(=O)(=O)N2CCCCCC2)c(Cl)cc1Cl,0.9%
18,Cc1cccc(NC(=O)NC(=S)NC(=O)c2ccccc2)c1,20.6% (active)
19,O=C(N/N=C/c1ccc(OC(=O)c2ccccc2Cl)cc1)c1ccc(O)cc1,24.6% (active)
20,COc1cc(C(C)=O)ccc1OC(=O)CN1C(=O)c2ccccc2C1=O,-1.44%
21,Cc1ccc2cc(C)c(N3CCN(c4ccc(F)cc4)CC3)nc2c1,1.71%
